Compound activity: PubChem, National Center for Advancing Translational Sciences (NCATS)
The list is not random: actives were taken first. Their share in the collection is about 2.4%.
Tb PGK inh: qHTS Assay to Find Inhibitors of Phosphoglycerate Kinase; Phosphoglycerate kinase, glycosomal (Trypanosoma brucei brucei), P07378; PGK/GAPDH coupled, Kinase-Glo luminescence, 60 min; Potency, µM (series often up to 57.5 µM), inactives show at the highest dose activity change, negative = inhibition, hits mostly inhibitors; actives 0.043% (n = 380,000); further: on the % scale 0 is the no-effect control and ±100 the full control effect; nearly all actives have a fitted effect of over 60% in size
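Recombinant glycosomal PGK reaction used 1,3-bisphosphoglycerate generated in-well by GAPDH (100nM final) in 100mM TEA pH 7.6, 5mM MgCl2, 0.01% Tween-20. After 60 minutes at room temperature, ATP was read by Kinase-Glo Plus luminescence end-point.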
FEN1 inhibitor: qHTS Assay for the Inhibitors of Human Flap endonuclease 1 (FEN1); P39748; Recombinant FEN1 flap cleavage, fluorescence, 15 min; Potency, µM (doses to about 114 µM), for the others: top-dose activity change, negative = inhibition, usual class: inhibitors; actives 0.35% (n = 390,000); further: on the % scale 0 is the no-effect control and ±100 the full control effect; nearly all actives have a fitted effect of over 65% in size
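In this screen, 50 nM flap DNA substrate was added to 10 nM FEN1 pretreated with compound for 15 min at room temperature; cleavage was followed with reads at 0 and 15 min, and Hill fitting gave concentration–response parameters.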
Pol beta inh: qHTS Assay for Inhibitors of DNA Polymerase Beta | actives 1.3% (n = 340,000) | AID 485314, 2010 | Pol beta primer extension/strand displacement, fluorescence kinetic | Potency, µM (doses to about 114 µM), inactives show at the highest dose activity change, negative = inhibition, hits mostly inhibitors; further: on the % scale 0 is the no-effect control and ±100 the full control effect
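Pol beta (10 nM) was preincubated with compound for 15 min at room temperature. The reaction was then started with 50 nM substrate and read immediately and after a further 10 min at room temperature.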
Pol eta inh: qHTS for Inhibitors of Polymerase Eta; recombinant Pol eta, fluorescent DNA replication assay; Potency, µM (titrated, usually from 114 µM), for the others: at the top dose activity change, negative = inhibition, hits mostly inhibitors; actives 1.2% (n = 390,000); further: on the % scale 0 is the no-effect control and ±100 the full control effect
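Pol eta at 10 nM preincubated with compounds 15 min at room temperature; reaction started with fluorescent substrate (50 nM final) and read kinetically at 0 and 10 min.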
Pol iota inh: qHTS for Inhibitors of Polymerase Iota | Pol iota fluorescent replication assay, 10 min | Potency, µM (series often up to 115 µM), inactives show at the top dose activity, negative = inhibition, usual class: inhibitors | actives 1% (n = 390,000) | AID 588590, 2011
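Fluorescent replication assay read twice, at 0 min and 10 min after adding 50 nM (final) substrate. Enzyme (10 nM) and compounds were first incubated 15 min at room temperature; enzyme-free buffer wells were negative controls.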
POLK inh: qHTS for Inhibitors of Polymerase Kappa | DNA polymerase kappa (Homo sapiens), Q9UBT6 | purified Pol kappa, fluorescent DNA synthesis assay, 10 min | Potency, µM (highest dose often 107 µM), for the others: at the highest dose activity, negative = inhibition, usual class: inhibitors | actives 0.53% (n = 400,000) | AID 588579, 2011; further: on the % scale 0 is the no-effect control and ±100 the full control effect
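Activity was followed as the change in fluorescence between reads at 0 and 10 min after starting the reaction with 50 nM substrate. Beforehand, 10 nM polymerase had been preincubated with compound for 15 min at room temperature.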
* hit, by the source's call; i = inactive; u = inconclusive; x = no result given; [ ] = another dose, or the depositor's remark. The call rests on the fitted dose curve; in most records, active means well fitted curve in the direction sought with a large enough effect; inconclusive means small, poorly fitted or top-dose-only effect, or another doubt; inactive means no such curve, though single readings can be large; an effect the other way counts as inactive or inconclusive. Potency means the concentration at half of the fitted maximal effect.

SMILES	Tb PGK inh	FEN1 inhibitor	Pol beta inh	Pol eta inh	Pol iota inh	POLK inh
COC(=O)c1cc(N=Nc2c(C)[nH]c3ccccc23)cc(C(=O)OC)c1	10%	-10%	4%	-6%	-22%	-11%
CC(I)CCC(C)[n+]1cccc(I)c1 (stereo unspecified)	x	-2%	x	x	24%	-14%
C=CCOc1ccc(/C=C\c2nc(O)c([N+](=O)[O-])c(=O)[nH]2)cc1OC	-12%	u	0%	25µM*	50µM*	u
COc1cccc2c1C(=O)c1ccc3ccccc3c1C2=O	-10%	-11%	2%	u	9%	-5%
Cc1ccc(Cl)cc1NC(=O)C(=O)NCC(c1cccnc1)N1CCc2ccccc21 (stereo unspecified)	-11%	-23%	1%	-18%	1%	-12%
CCOc1ccc(CCNC(=O)NCc2noc3ccc(C)cc23)cc1	7%	-12%	16%	-17%	21%	1%
CC(N=Cc1cccc(O)c1O)c1ccccc1 (stereo unspecified)	-9%	35µM*	2.5µM*	u	8.9µM*	13µM*
CCc1cc(=O)n2c([nH]c3ccccc32)c1C#N	-5%	-14%	8%	-5%	u	7%
Cc1nnc(SCc2ccc(CSc3nnc(C)c(=O)[nH]3)cc2)[nH]c1=O	-5%	4%	u	79µM*	u	-11%
COCCCn1c(=N)c(C(=O)NCc2ccco2)cc2c(=O)n3ccccc3nc21	6%	-8%	-19%	-5%	79µM*	-15%
CC1(C)C(=O)NC2=C1C(=O)C(=O)c1ccccc12	x	x	x	x	x	-16%[12 µM]
CCc1oc2ccccc2c1C(=O)c1cc(Br)c(O)c(Br)c1	-9%	2%	50µM*	-18%	16%	-18%
COc1ccc(CN2CC[C@H]3C=CC[C@@H](C(=O)NC4CCCCC4)[C@H]3C2=O)cc1OC	x	15%	x	x	u	-22%
Cc1cc(C)cc(NC(=O)Cn2nnc(C(=O)NCc3ccc4c(c3)OCO4)c2N)c1	-3%	2%	u	u	u	u
O=C(O)c1cccc(CN2C(=O)S/C(=C/c3ccccc3[N+](=O)[O-])C2=O)c1	-4%	-17%	28%	79µM*	20µM*	-25%
COc1cccc(NC(=O)Cn2nnc(-c3nc(-c4ccccc4)no3)c2N)c1	2%	-5%	18µM*	-4%	89µM*	-11%[60.1 µM]
CN(C)c1ccc(C2C=Cc3ccccc32)c2ccccc12 (stereo unspecified)	x	-3%	x	x	21%	9%
O=C(Nc1ccc(OCc2cc(=O)n3ccccc3n2)cc1)c1ccccc1Cl	-9%	-3%	20%	11%	-14%	-6%[60.1 µM]
NCCCC[C@H]1NC(=O)[C@H](CCC(=O)O)NC(=O)c2cc([N+](=O)[O-])cc(I)c2OCC[C@@H](C(N)=O)NC1=O	u	22µM*	-9%	-98%	8.9µM*	3.5µM*
N/C(=N\OS(=O)(=O)c1ccccc1)c1ccncc1	-4%	-3%	22%	-5%	20µM*	2%
CCN(CC)C(=O)CC(c1ccc(OC)cc1)c1c(OC)cc(OC)c2c(-c3ccccc3)cc(=O)oc12 (stereo unspecified)	x	-32%	x	x	u	79µM*
COc1ccc(S(=O)(=O)N(CC(=O)O)c2ccccn2)cc1	0%	1%	7%	-2%	45%	-13%
O=C(O)C#CC(=O)O	x	0%	x	x	14%	5%
Cc1nn(Cc2ccc(Cl)cc2)c(C)c1NC(=O)c1cc(-c2ccco2)on1	i	-12%	1%	6%	-22%	-30%
O=C1C[C@H](c2ccccc2)Oc2cc(O)cc(O)c21	x	x	x	x	x	-3%[19.4 µM]
NC1CONC1=O (stereo unspecified)	x	x	15%[57.1 µM]	-2%[57.1 µM]	0%[58.9 µM]	-6%[60.1 µM]
Cc1ccc(OCC(=O)NCC2(N3CCOCC3)CCCCC2)cc1C	i	4%	3%	-14%	89µM*	u
